Assay [1] deals with Lysosomal acid glucosylceramidase (Homo sapiens) (UniProt P04062). In words: Glucocerebrosidase-p2 (AID 348; in the data active means potency below about 10 µM; further: potency means the concentration at half of the fitted maximal effect). The settings on record: purified GBA, blue fluorogenic substrate, 40 min. The procedure, abridged:
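Compounds titrated from 0.6 nM upwards against 0.2 nM enzyme in pH 5.9 citric acid/KH2PO4, taurocholate, tween-20; blue fluorogenic substrate 80 uM, 40 min room temperature, stopped and read Ex 365/Em 440 for AC50.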

Assay [2] in a line: AP1 Signaling Pathway (AID 357; active means well fitted curve in either direction with a large enough effect, not every such curve was filed as active;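 further: ME-180 reporter cells stimulated with EGF at its EC50 level; on the % scale 0 is the no-effect control and ±100 the full control effect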). The settings on record: ME-180 AP-1-bla reporter, EGF-induced, beta-lactamase ratio, 5 h; at 7.69 µM (top of the series) unless noted. The procedure, abridged:
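In this screen, ME-180 cells in Opti-MEM with 0.5% dialyzed FBS received EC50 EGF and compound titrations for 5 h. AP-1 reporter beta-lactamase was detected via CCF4 ratio, giving AC50 for positive and negative modulators.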

For assay [3], the target named is Cytochrome P450 1A2 (Homo sapiens) (UniProt P05177). Put plainly: p450-cyp1a2 (AID 410; calls by dose curve; further: potency means the concentration at half of the fitted maximal effect). The settings on record: recombinant CYP1A2, luciferin-ME demethylation, luminescence; series mostly up to 57 µM. The gist of the method: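 Inhibition was calculated relative to 57 uM furafylline (full inhibition). The reaction used human CYP1A2 at 20nM with Luciferin-ME at its Km, 100uM, driven by an NADPH-regenerating system for 60 min at room temperature.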

A short description of assay [4]: NFAT Signaling Pathway (AID 444; active means well fitted curve in either direction with a large enough effect, not every such curve was filed as active;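 further: carbachol stimulus at about its EC50 of 1 µM final; on the % scale 0 is the no-effect control and ±100 the full control effect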). The conditions noted are these: Jurkat NFAT-bla M1, carbachol, beta-lactamase ratio, 5 h; at 7.69 µM (top of the series) unless noted. The gist of the method:
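Jurkat cells carrying an NFAT-driven β-lactamase reporter and co-transfected muscarinic M1 receptor were treated with compound plus carbachol (1 uM final, an EC50 level) for 5 h at 37 °C. CCF4 loading followed for 1 h at RT; 460/530 nm ratio gave %activity.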

Assay [5] can be described thus: Stat Signaling Pathway (AID 446; active means well fitted curve in either direction with a large enough effect, not every such curve was filed as active;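 further: ME-180 cervical cancer cells given 40 pM IL-6 alongside compound; SIE-controlled beta-lactamase reporter measured as 460/530 nm FRET emission ratio; on the % scale 0 is the no-effect control and ±100 the full control effect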). The conditions noted are these: ME-180 (cervical carcinoma) SIE beta-lactamase reporter, IL-6 stimulated, 5 h; at 7.69 µM (top of the series) unless noted. The gist of the method:
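ME-180 cells carrying a SIE-driven beta-lactamase reporter are stimulated with 40 pM IL-6 for 5 h at 37C in the presence of compound. The 460/530 nm FRET substrate ratio is read after 2.5 h at RT. Data are normalised to 300 pM IL-6 and to 125 nM JAK inhibitor controls.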

In assay [6] the target is Glucocorticoid receptor (Homo sapiens) (UniProt P04150). In words: GR-GFP Redistribution (AID 450;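 active means compounds whose dose series gives a full or clear partial fitted curve of increased nuclear translocation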; further: potency means the concentration at half of the fitted maximal effect). The conditions noted are these: U2OS GR-GFP nuclear translocation, laser cytometry, 2 h.
Assay [7] has the same target. Put plainly: GR-EFC Redistribution (AID 451; calls by dose curve; further: potency means the concentration at half of the fitted maximal effect). The conditions noted are these: CHO-K1 GR-EFC translocation, beta-gal luminescence, 2 h. The procedure, abridged: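 CHO-K1 cells stably expressing nuclear-localized β-gal enzyme acceptor and GR fused C-terminally to the enzyme donor fragment; ligand-driven nuclear translocation restores β-gal by complementation. Compounds titrated up to 46 uM final, 2 h at 37 °C; luminescence read.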

In assay [8] the target is Mitogen-activated protein kinase 10 (Mus musculus) (UniProt Q61831). In words: JNK3 AlphaScreen Assay (AID 530; active means well fitted curve in either direction with a large enough effect, not every such curve was filed as active;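 further: kinase came from lysate of stimulated human HepG2 cells; on the % scale 0 is the no-effect control and ±100 the full control effect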). The settings on record: JNK3 lysate, c-Jun phosphorylation; series mostly up to 57.1 µM. The gist of the method: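 JNK3 came from HepG2 lysates pre-activated with IL-1beta and TNF-alpha and phosphorylated biotinylated GST-cJun (1-79) at 10 uM ATP, pH 7.6, room temperature. Compounds were titrated. AlphaScreen signal used anti-phospho-cJun (Ser73) antibody.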

In assay [9] the target is 3',5'-cyclic-AMP phosphodiesterase 4B (Homo sapiens) (UniProt Q07343). In words: qHTS Assay for Inhibitors of PDE-IV (AID 607; active means well fitted activation curve with a large enough effect in the main read-out, with a control signal flat, not every such curve was filed as active; further: % of control where 0% means no effect). The conditions noted are these: HEK293 ACTOne CNG channel cells, membrane potential fluorescence; series mostly up to 22.9 µM. The procedure, abridged: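 HEK293 ACTOne cells with CNG channel (1000/well), endogenous PDE4; membrane potential dye, compounds up to 22.9 uM final. Fluorescence Ex 535/Em 590; RO 20-1724 (100 uM final) as reference.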

For assay [10], the target named is Dual specificity protein kinase CLK4 (Homo sapiens) (UniProt Q9HAZ1). In words: qHTS Assay for Inhibitors of CDC-like Kinase 4 (Kinase-Glo Assay) (AID 1770). Further: nearly all actives have a fitted effect of over 65% in size. Further: potency means the concentration at half of the fitted maximal effect. The settings on record: recombinant Clk4, Kinase-Glo ATP depletion luminescence; series mostly up to 66.7 µM. The procedure, abridged: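 Substrate mix (RS peptide 100 uM, ATP 1 uM) dispensed, compound pinned in, then Clk4 added to 25 nM final. Incubated 4.5 h at RT; Kinase-Glo reagent added, luminescence read after 5 min.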

Assay [11] shares this target. Put plainly: qHTS Assay for Inhibitors of CDC-like Kinase 4 (ADP-Glo Assay) (AID 1771). Further: nearly all actives have a fitted effect of over 70% in size. Further: potency means the concentration at half of the fitted maximal effect. The conditions noted are these: recombinant CLK4, ADP-Glo luminescence; series mostly up to 80 µM. The procedure, abridged:
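Kinase reaction: Clk4 at 25 nM, RS repeat peptide substrate at 100 uM, ATP at 1 uM, 1 hr, room temperature. Product ADP detected as luciferase signal via ADP-Glo.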

The target is the same in assay [12]. Put plainly: qHTS Assay for Inhibitors of CDC-like Kinase 4 (ADP-FP Assay) (AID 1795).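 Further: recombinant human CLK4 phosphorylating RS repeat peptide at 1 µM ATP; on the % scale 0 is the no-effect control and ±100 the full control effect; nearly all actives have a fitted effect of over 60% in size.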 The conditions noted are these: Transcreener ADP fluorescence polarization; series mostly up to 50 µM. The gist of the method:
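Clk4 6.25 nM; RS peptide 100 uM; ATP 1 uM; 25 mM Tris pH 7.5, 10 mM MgCl2; 1 h reaction. ADP detected via antibody/orange tracer FP displacement; TG003 positive control.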

Assay [13] concerns the target Ubiquitin carboxyl-terminal hydrolase 1 (Homo sapiens) (UniProt O94782). Put plainly: Inhibitors of USP1/UAF1: Pilot qHTS (AID 504865).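 Further: rhodamine fluorescence freed from ubiquitin-rhodamine substrate followed over time; top concentration of the series differs between compounds; on the % scale 0 is the no-effect control and ±100 the full control effect; nearly all actives have a fitted effect of over 35% in size.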 The conditions noted are these: purified USP1/UAF1, Ub-rhodamine cleavage fluorescence; series mostly up to 54.9 µM. The procedure, abridged:
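In 50mM HEPES pH 7.8 containing 0.5mM EDTA, 1mM TCEP, 0.1 mg/ml BSA and 0.01% Tween-20, 1nM USP1/UAF1 is exposed to compound for 15 min, then Ub-Rho (150nM final) is added and fluorescence is read over time.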

Assay [14] in a line: Primary qHTS for small molecule stabilizers of the endoplasmic reticulum resident proteome: Secreted ER Calcium Modulated Protein (SERCaMP) assay (AID 1508630). Further: on the % scale 0 is the no-effect control and ±100 the full control effect. The conditions noted are these: SH-SY5Y GLuc-SERCaMP (Gaussia luciferase released on ER calcium loss) secretion, thapsigargin, luminescence; series mostly up to 38.4 µM. The gist of the method:
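GLuc-SERCaMP-expressing SH-SY5Y cells, pretreated 16 h with compound, are challenged with thapsigargin to empty ER calcium stores; after 4 h, coelenterazine is added directly to the medium and luminescence is imaged.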

The target of assay [15] is Cytochrome P450 3A4 (Homo sapiens) (UniProt P08684). In words: qHTS Assay for Inhibitors and Substrates of Cytochrome P450 3A4 (AID 884). Further: potency means the concentration at half of the fitted maximal effect; nearly all actives have a fitted effect of over 50% in size. The conditions noted are these: recombinant CYP3A4, Luciferin-PPXE luminescence; series mostly up to 57.1 µM. The procedure, abridged: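 20 nM human CYP3A4 with 25 uM Luciferin-PPXE (at KM) in 200 mM KPO4, preincubated 10 min with compound; NADPH regeneration started a 60 min RT reaction. Luciferin detected by luminescence, normalized to 57 uM ketoconazole as full inhibition.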

For assay [16] the target is unchanged. Put plainly: qHTS Assay for Activators of Cytochrome P450 3A4 (AID 885). Further: nearly all actives have a fitted effect of over 65% in size. The conditions noted are these: recombinant CYP3A4, Luciferin-PPXE luminescence, 60 min; series mostly up to 57.1 µM. The procedure, abridged: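 Human CYP3A4 (20 nM) with Luciferin-PPXE at 25 uM (its KM) in 200 mM KPO4; 10 min compound preincubation, then NADPH regeneration and 60 min reaction at RT. Luciferin read by luminescence; normalized to 57 uM ketoconazole full inhibition.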

Assay [17] concerns the target Cytochrome P450 2C19 (Homo sapiens) (UniProt P33261). In words: qHTS Assay for Inhibitors and Substrates of Cytochrome P450 2C19 (AID 899). Further: potency means the concentration at half of the fitted maximal effect; nearly all actives have a fitted effect of over 60% in size. The settings on record: recombinant CYP2C19, luciferin-H EGE luminescence; series mostly up to 57.1 µM. The procedure, abridged:
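In 50mM KPO4, the reaction held 5nM enzyme and KM-level (10uM) Luciferin-H EGE; it ran 60 min at 37C after NADPH regeneration and a 10 min compound preincubation. Luminescence values were scaled to 57uM ketoconazole as complete inhibition.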

In assay [18] the target is Rap guanine nucleotide exchange factor 3 (Homo sapiens) (UniProt O95398). Put plainly: Confirmatory qHTS for agonist of cAMP-regulated guanine nucleotide exchange factor 3 (EPAC1) (AID 1645881).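 Further: EPAC1 catalysed release of BODIPY-GDP from Rap1B seen as fluorescence loss; 100% = effect of cAMP agonist control; nearly all actives have a fitted effect of over 75% in size.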 The settings on record: EPAC1 Rap1B BODIPY-GDP exchange fluorescence; series mostly up to 154 µM.
Assay [19] addresses Rap guanine nucleotide exchange factor 4 (Homo sapiens) (UniProt Q8WZA2). Put plainly: Confirmatory qHTS for agonist of cAMP-regulated guanine nucleotide exchange factor 4 (EPAC2) (AID 1645884).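 Further: nucleotide exchange releases bodipy-GDP from Rap1 and this lowers its fluorescence; on the % scale 0 is the no-effect control and ±100 the full control effect; nearly all actives have a fitted effect of over 65% in size.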 The settings on record: EPAC2 GEF activity, Rap1B-BODIPY-GDP fluorescence; series mostly up to 154 µM.
In assay [20] the target is Cytochrome P450 2C9 (Homo sapiens) (UniProt P11712). Put plainly: qHTS Assay for Inhibitors and Substrates of Cytochrome P450 2C9 (AID 883). Further: on the % scale 0 is the no-effect control and ±100 the full control effect; nearly all actives have a fitted effect of over 60% in size. The conditions noted are these: recombinant CYP2C9, luciferin-H luminescence, 60 min; series mostly up to 57.1 µM. The procedure, abridged:
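CYP2C9 deoxyluciferin hydroxylation, 37C, 60 min with NADPH regeneration; 10nM enzyme, 100uM Luciferin-H (KM). Glo detection reagent stopped reaction; luminescence normalized to sulphaphenazole (57uM) full inhibition.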

Unmarked numbers belong to inactive results. Records with an inconclusive call do not appear. Activity calls are given as the source filed them. Unless noted, the call rests on the fitted dose curve; in most records, active means well fitted curve in the direction sought with a large enough effect; inconclusive means small, poorly fitted or top-dose-only effect, or another doubt; inactive means no such curve, though single readings can be large; an effect the other way counts as inactive or inconclusive.

Cytochrome P450 3A4 (Homo sapiens), sequence (P08684 whole entry, looked up): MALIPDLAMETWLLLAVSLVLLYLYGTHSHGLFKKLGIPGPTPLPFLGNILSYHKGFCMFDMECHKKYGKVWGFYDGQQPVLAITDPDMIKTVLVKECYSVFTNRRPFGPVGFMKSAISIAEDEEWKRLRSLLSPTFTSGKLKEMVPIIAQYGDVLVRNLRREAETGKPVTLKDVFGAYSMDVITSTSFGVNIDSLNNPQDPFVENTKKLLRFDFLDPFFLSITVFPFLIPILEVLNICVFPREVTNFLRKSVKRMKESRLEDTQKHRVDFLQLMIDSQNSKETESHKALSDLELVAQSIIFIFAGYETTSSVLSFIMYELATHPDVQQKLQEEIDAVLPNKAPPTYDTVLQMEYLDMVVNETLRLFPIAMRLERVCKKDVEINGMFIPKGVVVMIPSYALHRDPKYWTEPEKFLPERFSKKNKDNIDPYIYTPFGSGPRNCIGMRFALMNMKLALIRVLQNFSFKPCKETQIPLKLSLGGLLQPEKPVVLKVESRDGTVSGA
Lysosomal acid glucosylceramidase (Homo sapiens), sequence (P04062 whole entry, looked up): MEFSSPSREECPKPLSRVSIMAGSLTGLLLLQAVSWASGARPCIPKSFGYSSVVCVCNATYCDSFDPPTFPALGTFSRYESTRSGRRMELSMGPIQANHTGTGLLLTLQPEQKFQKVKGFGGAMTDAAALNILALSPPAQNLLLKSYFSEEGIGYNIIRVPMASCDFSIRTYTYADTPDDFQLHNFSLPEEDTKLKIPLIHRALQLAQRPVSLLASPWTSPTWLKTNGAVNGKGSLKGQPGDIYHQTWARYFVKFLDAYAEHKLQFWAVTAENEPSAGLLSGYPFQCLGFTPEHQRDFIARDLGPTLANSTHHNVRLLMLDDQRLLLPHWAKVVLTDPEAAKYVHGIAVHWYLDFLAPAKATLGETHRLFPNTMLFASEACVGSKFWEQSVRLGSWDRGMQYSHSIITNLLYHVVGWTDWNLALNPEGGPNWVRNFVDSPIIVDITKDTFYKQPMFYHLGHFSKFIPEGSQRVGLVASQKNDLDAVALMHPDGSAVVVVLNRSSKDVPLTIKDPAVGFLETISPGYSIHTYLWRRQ
Ubiquitin carboxyl-terminal hydrolase 1 (Homo sapiens), sequence (O94782 whole entry, looked up): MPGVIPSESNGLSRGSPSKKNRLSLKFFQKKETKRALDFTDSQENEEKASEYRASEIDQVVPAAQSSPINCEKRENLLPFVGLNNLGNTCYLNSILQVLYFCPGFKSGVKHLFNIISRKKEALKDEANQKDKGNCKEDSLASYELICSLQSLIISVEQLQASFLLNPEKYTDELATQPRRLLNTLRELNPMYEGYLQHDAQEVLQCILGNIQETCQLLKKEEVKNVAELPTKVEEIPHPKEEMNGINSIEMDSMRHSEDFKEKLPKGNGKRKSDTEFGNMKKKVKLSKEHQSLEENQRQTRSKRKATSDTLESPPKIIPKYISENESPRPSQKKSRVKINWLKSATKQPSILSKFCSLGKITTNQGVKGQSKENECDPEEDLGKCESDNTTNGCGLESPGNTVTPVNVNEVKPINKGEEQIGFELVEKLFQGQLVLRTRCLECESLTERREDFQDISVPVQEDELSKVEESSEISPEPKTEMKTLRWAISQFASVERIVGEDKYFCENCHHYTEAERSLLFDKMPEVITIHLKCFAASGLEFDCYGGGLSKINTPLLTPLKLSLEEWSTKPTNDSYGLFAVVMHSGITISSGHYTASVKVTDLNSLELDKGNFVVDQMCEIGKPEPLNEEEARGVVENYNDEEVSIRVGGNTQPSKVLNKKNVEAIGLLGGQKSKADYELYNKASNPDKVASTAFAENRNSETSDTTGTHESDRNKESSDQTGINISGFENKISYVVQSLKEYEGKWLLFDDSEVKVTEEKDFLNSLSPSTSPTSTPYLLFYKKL
Rap guanine nucleotide exchange factor 3 (Homo sapiens), sequence (O95398 whole entry, looked up): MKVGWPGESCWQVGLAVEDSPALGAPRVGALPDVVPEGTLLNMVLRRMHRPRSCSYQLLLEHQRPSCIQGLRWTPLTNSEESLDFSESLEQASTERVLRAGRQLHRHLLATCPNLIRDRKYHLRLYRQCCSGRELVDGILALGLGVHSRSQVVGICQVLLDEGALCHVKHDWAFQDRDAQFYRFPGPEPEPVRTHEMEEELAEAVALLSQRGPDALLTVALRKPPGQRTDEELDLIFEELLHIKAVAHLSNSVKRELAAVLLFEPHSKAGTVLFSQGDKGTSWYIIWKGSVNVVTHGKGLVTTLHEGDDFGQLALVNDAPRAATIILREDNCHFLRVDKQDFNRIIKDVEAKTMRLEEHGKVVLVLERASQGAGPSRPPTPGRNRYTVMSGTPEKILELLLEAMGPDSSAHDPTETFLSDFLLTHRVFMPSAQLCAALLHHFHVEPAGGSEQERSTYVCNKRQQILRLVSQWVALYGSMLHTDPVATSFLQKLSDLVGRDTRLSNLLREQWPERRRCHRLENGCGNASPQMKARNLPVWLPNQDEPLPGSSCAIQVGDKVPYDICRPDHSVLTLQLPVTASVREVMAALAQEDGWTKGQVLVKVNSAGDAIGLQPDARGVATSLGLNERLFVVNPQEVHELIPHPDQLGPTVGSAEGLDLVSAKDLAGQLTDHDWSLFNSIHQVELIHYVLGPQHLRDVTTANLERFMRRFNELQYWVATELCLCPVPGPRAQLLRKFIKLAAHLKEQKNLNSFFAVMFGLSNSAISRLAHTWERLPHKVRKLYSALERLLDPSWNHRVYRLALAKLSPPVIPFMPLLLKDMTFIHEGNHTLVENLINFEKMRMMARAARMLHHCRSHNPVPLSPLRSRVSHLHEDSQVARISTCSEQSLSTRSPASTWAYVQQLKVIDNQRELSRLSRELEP
3',5'-cyclic-AMP phosphodiesterase 4B (Homo sapiens), sequence (Q07343 whole entry, looked up): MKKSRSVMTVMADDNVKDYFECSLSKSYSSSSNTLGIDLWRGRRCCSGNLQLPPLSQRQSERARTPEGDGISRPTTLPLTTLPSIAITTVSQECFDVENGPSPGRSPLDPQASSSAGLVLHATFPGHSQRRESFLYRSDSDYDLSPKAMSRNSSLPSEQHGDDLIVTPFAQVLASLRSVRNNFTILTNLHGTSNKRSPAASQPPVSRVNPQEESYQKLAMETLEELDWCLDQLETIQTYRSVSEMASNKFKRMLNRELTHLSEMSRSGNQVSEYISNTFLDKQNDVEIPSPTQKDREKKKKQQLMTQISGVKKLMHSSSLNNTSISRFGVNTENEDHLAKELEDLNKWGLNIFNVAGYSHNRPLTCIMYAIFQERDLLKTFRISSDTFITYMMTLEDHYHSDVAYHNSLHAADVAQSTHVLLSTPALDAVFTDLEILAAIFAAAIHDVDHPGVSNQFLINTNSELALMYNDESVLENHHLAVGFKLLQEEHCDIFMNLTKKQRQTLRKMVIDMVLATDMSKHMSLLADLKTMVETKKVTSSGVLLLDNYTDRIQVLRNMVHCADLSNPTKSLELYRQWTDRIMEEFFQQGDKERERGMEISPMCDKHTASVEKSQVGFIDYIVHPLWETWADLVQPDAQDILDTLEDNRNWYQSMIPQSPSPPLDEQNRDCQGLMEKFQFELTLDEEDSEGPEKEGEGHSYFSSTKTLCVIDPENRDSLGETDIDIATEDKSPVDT
Rap guanine nucleotide exchange factor 4 (Homo sapiens), sequence (Q8WZA2 whole entry, looked up): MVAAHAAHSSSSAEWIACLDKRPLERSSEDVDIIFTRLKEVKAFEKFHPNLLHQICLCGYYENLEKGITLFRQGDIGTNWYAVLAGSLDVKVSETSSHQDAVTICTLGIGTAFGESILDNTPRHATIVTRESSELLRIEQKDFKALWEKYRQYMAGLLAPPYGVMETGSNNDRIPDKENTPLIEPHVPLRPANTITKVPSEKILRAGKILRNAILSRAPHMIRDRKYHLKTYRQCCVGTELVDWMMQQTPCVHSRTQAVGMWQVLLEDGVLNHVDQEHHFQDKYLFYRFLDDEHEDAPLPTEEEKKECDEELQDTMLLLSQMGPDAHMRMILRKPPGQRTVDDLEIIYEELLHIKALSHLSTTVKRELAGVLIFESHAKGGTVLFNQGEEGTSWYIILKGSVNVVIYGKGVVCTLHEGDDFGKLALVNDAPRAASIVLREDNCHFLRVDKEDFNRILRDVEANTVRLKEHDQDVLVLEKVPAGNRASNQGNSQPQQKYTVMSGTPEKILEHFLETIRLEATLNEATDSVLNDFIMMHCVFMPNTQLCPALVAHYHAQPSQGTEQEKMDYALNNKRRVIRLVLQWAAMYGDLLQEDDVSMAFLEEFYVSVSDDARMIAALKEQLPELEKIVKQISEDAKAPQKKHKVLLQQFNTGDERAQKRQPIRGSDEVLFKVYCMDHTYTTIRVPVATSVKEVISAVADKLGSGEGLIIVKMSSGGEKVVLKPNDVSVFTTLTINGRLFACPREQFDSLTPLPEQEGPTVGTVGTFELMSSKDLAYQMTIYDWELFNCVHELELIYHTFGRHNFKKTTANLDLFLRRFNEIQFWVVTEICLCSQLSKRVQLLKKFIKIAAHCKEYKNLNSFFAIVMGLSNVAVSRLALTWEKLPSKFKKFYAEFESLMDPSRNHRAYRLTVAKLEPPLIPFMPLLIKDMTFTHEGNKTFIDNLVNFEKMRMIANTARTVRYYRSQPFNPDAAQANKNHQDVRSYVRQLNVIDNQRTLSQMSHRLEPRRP
Dual specificity protein kinase CLK4 (Homo sapiens), sequence (Q9HAZ1 whole entry, looked up): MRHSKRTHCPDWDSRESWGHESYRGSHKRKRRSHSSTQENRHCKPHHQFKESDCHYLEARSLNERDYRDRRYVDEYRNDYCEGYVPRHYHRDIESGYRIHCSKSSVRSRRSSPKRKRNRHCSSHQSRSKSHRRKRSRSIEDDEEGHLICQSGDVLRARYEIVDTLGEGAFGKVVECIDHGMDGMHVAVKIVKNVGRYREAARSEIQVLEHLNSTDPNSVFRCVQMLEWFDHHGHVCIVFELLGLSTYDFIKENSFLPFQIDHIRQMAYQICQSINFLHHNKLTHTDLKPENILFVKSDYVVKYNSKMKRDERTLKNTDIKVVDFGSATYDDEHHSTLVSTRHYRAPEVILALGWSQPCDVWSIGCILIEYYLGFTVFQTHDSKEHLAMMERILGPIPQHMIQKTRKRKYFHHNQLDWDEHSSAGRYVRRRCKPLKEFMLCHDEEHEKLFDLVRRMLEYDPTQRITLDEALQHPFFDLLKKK

`O=c1cnc2cnc(Oc3ccccc3)nc2n1C1CC1`: the Potency in assay [1] was over 11.4 µM; in [3], 7.94 µM (active); in assay [6], over 9.22 µM; in [7] it was over 46 µM. Moreover, the activity change, negative = inhibition in assay [2] is -14%; in assay [4], -5.78%. For the same compound, in assay [5], the activity, negative = inhibition was -13.1%. Besides, the Potency result in assay [8], in [9], in assay [10], in assay [11], in assay [12] and in [13] was “inactive” throughout. Moreover, the result in [14] was inactive.

With `CN(C)c1ncc2nc(-c3cc(F)cc(F)c3)c(=O)n(-c3ccccc3)c2n1`, the Potency in assay [1] was over 11.4 µM; in [3], 0.316 µM (active); in assay [6], over 9.22 µM; in assay [7] it was over 46 µM. In addition, the activity change, negative = inhibition was -8.03% in [2] and 9.84% in [4]. Further, the activity, negative = inhibition in assay [5] was 12.5%. Moreover, the Potency result in [8], in assay [9], in assay [10], in assay [11], in [12] and in assay [13] was “inactive” throughout. In addition, the outcome in assay [14] was inactive.

Regarding `COc1ccc(CNc2ccnc(-c3cccc(C#N)c3)n2)c(OC)c1`, the Potency in assay [3] was 2.51 µM (active); in assay [7], over 46 µM; in assay [15] it was 2 µM (active); in assay [17], 3.98 µM (active); in assay [10] it was 15.8 µM (active); in assay [11] it was 10 µM (active). Further, the Potency result in [8], in assay [16], in assay [13], in [18] and in assay [19] was “inactive” throughout. Also, in assay [14], the outcome was inactive.

For the compound `C=CC(C)(C)c1c2c(c(O)c3c(=O)c4ccc(O)c(O)c4oc13)C=CC(C)(C)O2`, in assay [14], the outcome was inactive. Moreover, the Potency entry in assay [18] and in assay [19] was “inactive” each time.

Consider `COc1ccc(CNc2nc(-c3ccc4c(c3)OCO4)nc3ccccc23)c(OC)c1`, for which the Potency is over 11.4 µM in assay [1]; 3.98 µM (active) in assay [3]; over 46 µM in assay [6]; over 46 µM in assay [7]; 1.26 µM (active) in assay [15]; 7.94 µM (active) in assay [17]. Also, the activity change, negative = inhibition in assay [2] is 0.828%. For the same compound, the activity, negative = inhibition in assay [5] was 2.14%. Besides, the Potency result in assay [8], in assay [9], in assay [16], in assay [10], in [12] and in assay [13] was “inactive” each time. The Potency entry in assay [18] and in [19] was “inactive” in each case. Further, in [14], the outcome was inactive.

`COCCn1c(=O)c(-c2ccccc2)nc2cncnc21`: the Potency in assay [1] is over 11.4 µM; in [3], 0.794 µM (active); in assay [6], over 9.22 µM; in assay [7], over 46 µM. Besides, the figures for the activity change, negative = inhibition in assay [2] and in assay [4] were -9.61% and -5.89%, respectively. Besides, the activity, negative = inhibition in assay [5] was -10.2%. Further, the Potency entry in [8], in assay [9], in assay [10], in [11], in assay [12] and in assay [13] was “inactive” each time. In addition, in assay [14], the outcome was inactive.

Turning to `O=c1c(-c2cc(F)cc(F)c2)nc2cncnc2n1C1CC1`, the Potency in assay [1] was over 11.4 µM; in assay [3], 1.26 µM (active); in [6] it was over 9.22 µM; in assay [7], over 46 µM. For the same compound, the activity change, negative = inhibition in [2] was -12%; in assay [4], 2.52%. Moreover, the activity, negative = inhibition in assay [5] is -11.9%. Also, the Potency result in assay [8], in assay [9], in [20], in assay [16], in assay [10] and in assay [11] was “inactive” in each case. The Potency entry in assay [12] and in assay [13] was “inactive” in each case. Moreover, the outcome in assay [14] was inactive.

The values are drawn from PubChem BioAssay (NCATS).
